# Screening results: PubChem BioAssay, National Center for Advancing Translational Sciences (NCATS)
# PLK1 PBD inh: inhibitors of human PLK1 polo-box domain binding. 360,000 compounds, 2.8% hits. Potency, µM, for inactives: max response, negative = inhibition, usual class: inhibitors. P53350. Plk1 PBD binding of FITC phosphopeptide, fluorescence polarization; further: series mostly up to about 57 µM; on the % scale 0 is the no-effect control and ±100 the full control effect; nearly all actives have a fitted effect of over 65% in size
# ASM inhibitor: inhibitors of human secretory acid sphingomyelinase; placental ASM, HMU-PC fluorogenic substrate, 60 min; Potency, µM (top dose mostly 57.5 µM), for inactives: top-dose activity change, negative = inhibition, most hits filed as inhibitors; 340,000 compounds, 0.006% hits; AID 504937
#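 Human placenta-derived ASM preincubated with compound 10 min at room temperature, then reacted with 9 uM (final) fluorogenic HMU-PC substrate for 60 min at 37 C. Stop solution raises pH to 10; fluorescence read at Ex 386/Em 447 nm.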
# Pin1 inh: inhibitors of human Pin1. Q13526. Pin1 FP peptide displacement, HiFluor488, 10 min. Potency, µM (doses to about 115 µM), without a hit: at the highest dose activity, negative = inhibition, usual class: inhibitors. 390,000 compounds, 0.009% hits. AID 504891; active means well fitted inhibition curve with a large enough effect in the polarisation, with a control signal flat, not every such curve was filed as active; inconclusive means small, poorly fitted or top-dose-only effect, or effect the other way, or a change in a side signal; inactive means no such curve, though single readings can be large or run the other way; the % refers to the polarisation; further: on the % scale 0 is the no-effect control and ±100 the full control effect
# Target sequence (Q13526 whole entry, looked up): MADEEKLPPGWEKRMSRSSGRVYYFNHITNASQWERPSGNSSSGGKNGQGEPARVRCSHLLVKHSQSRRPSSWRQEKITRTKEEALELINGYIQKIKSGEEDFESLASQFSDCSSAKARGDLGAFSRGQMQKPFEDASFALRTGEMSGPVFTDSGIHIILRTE
# TDP1 inh: TDP1 (human) enzyme inhibition | Potency, µM (titrated, usually from 130 µM), inactives show top-dose activity change, negative = inhibition, usual class: inhibitors | recombinant TDP1, AlphaScreen DNA substrate cleavage | 350,000 compounds, 0.28% hits | Q9NUW8 | AID 485290; further: on the % scale 0 is the no-effect control and ±100 the full control effect; nearly all actives have a fitted effect of over 40% in size
#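 Tdp1 1 nM final; 15 min RT w/ cpd; substrate 15 nM, 5 min; beads 10 ug/ml, 10 min; AlphaScreen read. Neg ctrl: no enzyme.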
# VDR inhibitor: inhibitors of human vitamin D receptor. P11473. VDR-SRC2-3 peptide fluorescence polarization, 2 h. Potency, µM, inactives show max response, negative = inhibition, actives largely listed as inhibitors. 400,000 compounds, 0.93% hits. AID 504847; further: on the % scale 0 is the no-effect control and ±100 the full control effect
#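 Fluorescence polarization assay of small-molecule disruption of VDR binding to coregulator peptide SRC2-3. Compounds and controls pin-transferred, then read after 2 h incubation at ambient room temperature.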
# Tb PFK inh: inhibitors of T. brucei phosphofructokinase; 330,000 compounds, 0.17% hits; O15648; T. brucei PFK, ADP-Glo luminescence; Potency, µM (series often up to 57.5 µM), without a hit: at the top dose activity, negative = inhibition, usual class: inhibitors;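 further: 0% = uninhibited 1x PFK enzyme wells and -100% = no-enzyme wells; nearly all actives have a fitted effect of over 60% in size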
# Target sequence (O15648 whole entry, looked up): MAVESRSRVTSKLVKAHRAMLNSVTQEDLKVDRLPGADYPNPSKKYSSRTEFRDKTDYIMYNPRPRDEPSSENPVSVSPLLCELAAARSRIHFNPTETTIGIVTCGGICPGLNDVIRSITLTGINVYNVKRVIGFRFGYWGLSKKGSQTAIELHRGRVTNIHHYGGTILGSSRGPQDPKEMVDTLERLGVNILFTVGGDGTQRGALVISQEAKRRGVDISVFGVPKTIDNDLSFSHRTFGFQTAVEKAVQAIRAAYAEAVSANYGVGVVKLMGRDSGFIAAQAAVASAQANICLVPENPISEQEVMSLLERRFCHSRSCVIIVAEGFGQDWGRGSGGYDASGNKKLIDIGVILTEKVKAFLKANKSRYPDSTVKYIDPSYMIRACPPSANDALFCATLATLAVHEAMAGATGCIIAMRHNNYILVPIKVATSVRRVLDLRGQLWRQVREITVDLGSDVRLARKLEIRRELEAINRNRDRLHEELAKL
#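 Luminescent ADP detection (ADP-Glo, two-step: ATP depletion then ADP-to-ATP conversion for luciferase) reported PFK activity after 45 min room-temperature reaction of 1.25 nM enzyme with 0.5 mM F6P and 0.1 mM ATP at pH 8.0.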
# * = called active by the depositor; ? = inconclusive; / = not tested or not shown; [ ] = another dose, or the depositor's remark. Most compounds without a hit are left out; they make up all but 3.1% or so of the library. Unless noted, the call rests on the fitted dose curve; in most records, active means well fitted curve in the direction sought with a large enough effect; inconclusive means small, poorly fitted or top-dose-only effect, or another doubt; inactive means no such curve, though single readings can be large; an effect the other way counts as inactive or inconclusive. Potency means the concentration at half of the fitted maximal effect.
SMILES,PLK1 PBD inh,ASM inhibitor,Pin1 inh,TDP1 inh,VDR inhibitor,Tb PFK inh
c1coc(CNc2nc(-c3cccs3)nc3ccccc23)c1,/,/,-2.1%,1.3%,/,/
O=C(Cc1nnc(CNC(=O)c2ccccc2)s1)Nc1ccc(C(F)(F)F)cc1Cl,/,/,4.5%,0.9%,/,/
Cc1c(C(=O)Nc2nonc2-c2ccc(F)cc2)oc2ccc(F)cc12,29.9µM*,-15.0%,22.7%,3.1%,?,-0.9%
COC(=O)C1C(=O)NC(SC)=C(C#N)C1c1ccccc1 (stereo unspecified),-14.2%,0.2%,?,-11.8%,7.2%,6.1%
CC(C)C(=O)N(c1cc2sc(=O)oc2c2ccccc12)S(=O)(=O)c1cccs1,-22.3%,-4.3%,9.0%,8.1%,35.5µM*,-24.2%
Cc1cc(C)c(NC(=S)N(CCN2CCCCC2)Cc2ccco2)c(C)c1,21.2µM*,3.7%,-6.7%,0.0%,-11.3%,-5.7%
Cc1ccc(NS(=O)(=O)c2cc3c(cc2N2CCCCC2)NC(=O)CC3)cc1C,/,/,14.2%,0.3%,/,/
CCOC(=O)C1=C(C)N(C)C(=O)NC1c1cccc2ccccc12 (stereo unspecified),10.6µM*,0.8%,1.2%,/,?,-2.9%
O=S(=O)(c1ccccc1)N1CCC2(CCCN(c3cccc(-c4ccccc4)c3)C2)CC1,/,/,/,/,-19.2%,/
C#Cc1cccc(Nc2ncnc3cc(OC)c(OC)cc23)c1,/,/,/,9.8%,-1.8%,/
CCOC(=O)C(=Cc1ccc(F)cc1)C(=O)OCC,/,/,/,2.9%,/,1.9%
C=CCOc1cccc(NC(=O)c2ccccc2SC)c1,26.7µM*,-2.4%,0.8%,3.6%,-18.7%,-1.0%
Cc1ccc([C@@H]2CC=C(C(=O)O)[C@H](c3ccc(Cl)cc3)N2S(=O)(=O)c2ccc(C)cc2)cc1,?,-7.6%,?,1.3%,7.1%,-15.7%
CCn1c(C)nc2cc(C(=O)N/N=C/c3ccccc3)ccc21,-27.3%,4.3%,-4.8%,2.5%,-13.3%,0.9%
CCNS(=O)(=O)c1ccc(OCCNS(C)(=O)=O)cc1,-9.3%,6.4%,3.0%,4.3%,29.8%,-2.2%
Cc1nc2sc(C(=O)Nc3ccc(F)cc3)c(N)c2c(-c2ccc(Br)cc2)c1C(=O)Nc1ccc(Cl)cc1,/,/,?,0.0%,-28.9%,/
Cn1c(CNC(=O)c2ccc(F)cc2)nc2ccccc21,26.7µM*,3.7%,1.6%,3.1%,79.4µM*,7.7%
Cc1ccc(/C=C/C(=O)c2ccccc(=O)c2O)cc1C,29.9µM*,1.6%,17.7%,10.5%,44.7µM*,0.6%
COc1cc(CNC(=O)CCCC(=O)c2ccccc2)cc(OC)c1OC,23.8µM*,0.2%,-2.4%,/,-28.9%,3.7%
O=C(CSc1nnc(CNc2cccc(C(F)(F)F)c2)n1Cc1ccco1)NCc1ccco1,29.9µM*,-3.2%,8.4%,0.0%,0.0%,-3.0%
O=C(NCc1ccc(F)cc1)c1c2c(nc3ccccc13)CCC2,23.8µM*,195.9%,?,-8.3%,2.1%,29.9%
O=C(Nc1ccc2nccnc2c1)N1CCCCCC1,/,/,15.9%,0.5%,6.8%,/
CCCCN(C)CCNC(=O)c1cc(-c2cccnc2)nc2ccc(S(=O)(=O)N3CCC(C)CC3)cc12,26.7µM*,-3.8%,17.3%,6.8%,?,-1.8%
Cc1nn(-c2ccccc2)c2nc(-c3ccncc3)cc(C(=O)NCc3ccco3)c12,29.9µM*,7.4%,?,0.0%,-19.2%,7.4%
O=C(O)CCc1cc(I)c(O)c(I)c1,/,/,/,6.1%,-13.8%,/
SMILES,PLK1 PBD inh,ASM inhibitor,Pin1 inh,TDP1 inh,VDR inhibitor,Tb PFK inh
COc1cc(O)cc(O)c1,/,/,/,8.6%,-1.5%,/
O=C(Nc1ccc(Cl)cc1)Nc1ccccc1CC[N+](=O)[O-],3.36µM*,-0.2%,-0.5%,1.6%,?,-7.8%
Cc1ccc(SCC(=O)c2ccc(CC(=O)O)s2)cc1,?,-3.1%,3.1%,/,-13.8%,?
COC(=O)c1c(NS(=O)(=O)c2ccc3ccccc3c2)sc2c1CCCC2,23.8µM*,-2.8%,22.1%,8.0%,10.8%,0.7%
Cc1ccc(S(=O)(=O)N2CCCCC2)cc1C(=O)Nc1ncn[nH]1,/,/,/,50.1µM*,/,?
CC(=O)c1cnc2c(-c3ccc(Cl)cc3)cnn2c1C,29.9µM*,-5.5%,-0.6%,-0.4%[56.1 µM],-7.3%,1.7%
Fc1ccc(-c2nc3c(Cl)cc(C(F)(F)F)cn3c2Cc2cccc(F)c2)cc1,-13.0%,/,/,/,/,/
Cc1ccc(S(=O)(=O)N2CCN(c3nc(-c4ccc(CN5CCNCC5)s4)nc4ccccc34)CC2)cc1,/,/,26.5%,/,-20.6%,/
CC(=O)N(c1ccc2oc(=O)sc2c1)S(=O)(=O)c1ccc(C(=O)O)cc1,?,2.5%,-13.5%,6.0%,79.4µM*,?
C[C@@H]1CN([C@@H](C)CO)C(=O)CCCn2nncc2CO[C@H]1CN(C)C(=O)Nc1ccc2c(c1)OCO2,7.3%,/,/,/,/,/
c1ccc(SCc2nc(-c3ccncc3)no2)cc1,13.4µM*,0.0%,-1.8%,6.6%,-8.2%,-5.3%
Oc1ccc(/C=N/N=C/c2ccc(O)cc2)cc1,2.7%,94.5%,-9.4%,-2.5%,-7.6%,1.2%
O=C(O)CCN1C(=O)/C(=C\c2cccc(OCc3ccccc3)c2)SC1=S,18.9µM*,-4.3%,?,2.3%,?,6.8%
CCN(CC)c1ccc(C(=C2C=CC(=[N+](CC)Cc3cccc(S(=O)(=O)[O-])c3)C=C2)c2ccc(N(CC)Cc3cccc(S(=O)(=O)O)c3)cc2)cc1,/,/,/,25.9%,12.6µM*,/
CCOC(=O)c1cc(-c2ccccc2)sc1NC(=O)COC,-18.1%,-2.8%,-2.1%,3.7%,-15.7%,-1.3%
CN(/N=C/c1ccccc1O)C(=S)c1ccccc1,-3.6%,-4.2%,5.5%,/,16.0%,-1.4%
Cc1ccc([N+](=O)[O-])cc1S(=O)(=O)N1CCCC1,-11.9%,4.9%,0.5%,-2.7%,-18.1%,0.1%
COc1cccc(C2c3c(ncn(-c4ccc(NC(C)=O)cc4)c3=N)Oc3ccc4ccccc4c32)c1 (stereo unspecified),/,/,17.8%,3.4%,/,/
CCNC(=S)Nc1ccc2c(c1)c(=O)n(C)n2CC=C(C)C,21.2µM*,/,/,/,/,/
O=C(CN1C(=O)/C(=C2/SC(=S)N(CCS(=O)(=O)O)C2=O)c2ccccc21)Nc1cccc(C(F)(F)F)c1,10.6µM*,?,/,/,?,?
S=C(NC1CCCCC1)c1ccc2c(c1)OCO2,18.9µM*,-3.5%,-0.6%,-6.7%,-18.7%,-6.9%
